Type in all cases: functional
In assay [1] the test system is Plasmodium falciparum. The assay is described as follows: GSK_TCMDC: Inhibition of Plasmodium falciparum 3D7 in whole red blood cells, using parasite LDH activity as an index of growth. Test compounds present at 2uM.
The test system of assay [2] is Plasmodium falciparum. The experiment in a line: GSK_TCMDC: Inhibition of Plasmodium falciparum Dd2 in whole red blood cells, using parasite LDH activity as an index of growth. Test compounds present at 2uM.
In a further assay the test system is HepG2. The assay is described as follows: GSK_TCMDC: Percent inhibition of human HepG2 cell line. Test compounds present at 10uM.

Drawing on ChEMBL document CHEMBL1157539, “Thousands of chemical starting points for antimalarial lead identification” (Nature, 2010), this text covers Inhibition for 31 molecules.

Each structure is given as a SMILES string.

In general, Inhibition refers to the drop in the measured response relative to a control, in per cent. On to `CCCCCN1CCCCC(NS(=O)(=O)c2ccc(C(=O)Nc3ccc(C(F)(F)F)cc3)cc2)C1.O=C(O)C(F)(F)F` (stereo not drawn), for which the Inhibition with Plasmodium falciparum [1] amounted to 89%; with Plasmodium falciparum [2], 0%; in the assay with HepG2, 34%.

Turning to `CC(=O)NC1=NC(C)(C)N(OCc2ccc(Cl)c(Cl)c2)C(NC(C)=O)=N1`, the Inhibition is recorded as 94% in the assay on Plasmodium falciparum [1], 97% with Plasmodium falciparum [2] and 68% in the assay on HepG2.

As to `CCOC(=O)c1c(C)n(-c2ccccc2)c2ccc(OC(=O)COc3ccc(Cl)cc3Cl)cc12`, the Inhibition in the assay with Plasmodium falciparum [1] was determined as 99%; with Plasmodium falciparum [2], 87%; in the assay on HepG2, 11%.

Consider `Cc1ccc(NC(=O)Cc2noc(CC3CCCN3C(=O)N[C@@H](C)c3ccccc3)n2)cc1` (stereo partly drawn), for which the figures for the Inhibition with Plasmodium falciparum [1], in the assay with Plasmodium falciparum [2] and in the assay with HepG2 were 95%, 90% and 1%, respectively.

Turning to `O=C(NCCCc1ccccc1)c1csc(C2CCCN(C(=O)c3ccc(O)c(-c4cccc5ccccc45)c3)C2)n1` (stereo not drawn), the Inhibition in the assay on Plasmodium falciparum [1] is given as 97%; in the assay with Plasmodium falciparum [2] it was 98%; in the assay with HepG2, 3%.

For the molecule `N#CC(c1ccc(Cl)cc1)c1ccc2c(C(F)(F)F)cc(C(F)(F)F)nc2n1` (stereo not drawn), the results for the Inhibition with Plasmodium falciparum [1], with Plasmodium falciparum [2] and with HepG2 were 97%, 54% and 68%, respectively.

For the molecule `O=C(Nc1ccc(CN2CCN(S(=O)(=O)c3ccc(Cl)s3)CC2)cc1)c1cccs1.O=C(O)C(F)(F)F`, the Inhibition came to 92% with Plasmodium falciparum [1], 87% in the assay with Plasmodium falciparum [2] and 14% in the assay with HepG2.

`COc1ccc(CN(C)C(=O)CCNS(=O)(=O)c2ccc3c(c2)OCCCO3)cc1F`: the Inhibition in the assay on Plasmodium falciparum [1] is reported as 96%; with Plasmodium falciparum [2], 94%; in the assay with HepG2, 9%.

Consider `Cc1cc(C2CCN(CCCCNC(=O)c3ccc(-c4ccc(C#N)cc4)cc3)CC2)c(C)cc1O`, for which the Inhibition turned out to be 96% in the assay with Plasmodium falciparum [1], 96% with Plasmodium falciparum [2] and 27% in the assay with HepG2.

For the molecule `COc1cc(Cc2cnc(N)nc2N)cc(OCC(C)(C)C(=O)O)c1OC`, the Inhibition with Plasmodium falciparum [1] was 89%; in the assay on Plasmodium falciparum [2] it was 0%; with HepG2 it was 0%.

As to `COc1ccc2nccc([C@@H](O)CN3CCC(NC(=O)[C@@H]4Cc5ccccc5CN4C(=O)OC(C)(C)C)CC3)c2c1`, the Inhibition in the assay on Plasmodium falciparum [1] is given as 92%; with Plasmodium falciparum [2], 61%; in the assay on HepG2 it was 15%.

As for `COc1ccc(Cn2c(Nc3cccc(C(F)(F)F)c3)nc3cc(C(=O)NCCN4CCCC4)cnc32)cc1Cl`, the Inhibition was found to be 97% in the assay with Plasmodium falciparum [1], 31% with Plasmodium falciparum [2] and 10% with HepG2.

For the molecule `CCCc1ccc(C2CCN(CCCCNC(=O)c3ccc(NC(=O)c4ccc(Cl)cc4)cc3)CC2)cc1`, the Inhibition was 100% in the assay on Plasmodium falciparum [1], 100% in the assay with Plasmodium falciparum [2] and 39% in the assay on HepG2.

For `Cc1ccc(C(=O)Nc2ccc(Cl)c(N3CCN(CCc4ccccc4)CC3)c2)cc1.O=C(O)C(F)(F)F`, the Inhibition in the assay with Plasmodium falciparum [1] turned out to be 90%; in the assay on Plasmodium falciparum [2], 14%; in the assay with HepG2 it was 17%.

Turning to `COc1ccc(C2CC(c3cccs3)=NN2C(=O)CNc2ccccc2F)cc1OC` (stereo not drawn), the Inhibition in the assay with Plasmodium falciparum [1] is given as 87%; with Plasmodium falciparum [2] it was 45%; in the assay on HepG2, 11%.

Turning to `Cc1cc(N2CCC(NS(=O)(=O)c3ccc(F)cc3)CC2)nc(Nc2cccc(C#N)c2)n1.O=C(O)C(F)(F)F`, the Inhibition in the assay with Plasmodium falciparum [1] came out at 97%; in the assay on Plasmodium falciparum [2], 65%; with HepG2 it was 20%.

`N#Cc1ccc(-c2nc(CO)c(C(=O)NCCCCN3CCC(c4ccc5c(c4OCC(N)=O)CCCC5)CC3)s2)cc1`: the Inhibition in the assay with Plasmodium falciparum [1] is on record as 92%; in the assay on Plasmodium falciparum [2] it was 0%; in the assay on HepG2, 9%.

As for `COc1ccc2ncc(F)c(CCN3CCC(CNC(=O)C(=O)c4c[nH]c5ccccc45)CC3)c2n1`, the Inhibition was found to be 100% in the assay on Plasmodium falciparum [1], 99% with Plasmodium falciparum [2] and 48% in the assay on HepG2.

As to `COc1cc(-c2nc(C(C)(C)CN)[nH]c2-c2ccncc2)ccc1Br.Cl`, the Inhibition is reported as 97% in the assay on Plasmodium falciparum [1], 95% with Plasmodium falciparum [2] and 17% in the assay with HepG2.

As to `CCC1CN(S(=O)(=O)c2ccc3c(c2)NC(=O)CC(=O)N3)c2cc(Cl)ccc2O1` (stereo not drawn), the Inhibition with Plasmodium falciparum [1] came to 99%; in the assay on Plasmodium falciparum [2], 65%; in the assay with HepG2 it was 0%.

As to `C=CCOC(=O)N1CCC(CNCc2ccc(-c3cccc(-c4nc5ccccc5[nH]4)c3)cc2)C1.O=C(O)C(F)(F)F` (stereo not drawn), the Inhibition is on record as 100% in the assay with Plasmodium falciparum [1], 50% in the assay with Plasmodium falciparum [2] and 39% with HepG2.

Regarding `CCN(CC)CCNC(=O)c1ccc(Nc2ncc([N+](=O)[O-])c(Nc3ccccc3OC)n2)cc1.Cl`, the Inhibition is 97% in the assay with Plasmodium falciparum [1], 58% in the assay with Plasmodium falciparum [2] and 59% in the assay with HepG2.

Turning to `N#Cc1ccc(CN2CCCN(c3ccc(NC(=O)c4ccc(F)cc4)cc3)CC2)cc1.O=C(O)C(F)(F)F`, the Inhibition with Plasmodium falciparum [1] worked out at 90%; in the assay with Plasmodium falciparum [2], 61%; in the assay on HepG2 it was 12%.

For the molecule `O=C(Nc1ccc([N+](=O)[O-])cc1)Nc1nc2ccc(Cl)cc2s1`, the Inhibition came to 92% with Plasmodium falciparum [1], 33% with Plasmodium falciparum [2] and 63% in the assay with HepG2.

Take `NC(=O)c1cccc(-n2ccc3cc(CNC4Cc5ccccc5C4)ccc32)c1.O=C(O)C(F)(F)F`: the Inhibition in the assay on Plasmodium falciparum [1] turned out to be 88%; with Plasmodium falciparum [2], 7%; in the assay on HepG2, 17%.

As for `CN(CCCCCN1CCC(NC(=O)Nc2ccc(Oc3ccccc3)cc2)C1)C(=O)/C=C/c1ccc(Cl)c(Cl)c1` (stereo not drawn), the Inhibition in the assay with Plasmodium falciparum [1] is on record as 98%; with Plasmodium falciparum [2], 14%; with HepG2, 50%.

`CN(C)C1CCN(Cc2ccc(N3CCN(Cc4cccc5[nH]ccc45)CC3)nc2)CC1`: the values for the Inhibition in the assay with Plasmodium falciparum [1], with Plasmodium falciparum [2] and in the assay on HepG2 were 80%, 17% and 11%, respectively.

Take `CC(=O)N(C)c1cccc(C(=O)Nc2ccc(-c3cccc(-c4nc5cc(C(F)(F)F)ccc5[nH]4)c3)cc2)c1`: the Inhibition in the assay on Plasmodium falciparum [1] stood at 94%; in the assay on Plasmodium falciparum [2], 10%; in the assay with HepG2 it was 79%.

In the case of `CCN(CC)CCN(Cc1ccc(-c2ccc(C(F)(F)F)cc2)cc1)C(=O)Cn1c(CCc2ccc(F)c(F)c2F)nc(=O)c2ccc(F)cc21.O=C(O)C(O)C(O)C(=O)O`, the figures for the Inhibition in the assay on Plasmodium falciparum [1], in the assay with Plasmodium falciparum [2] and with HepG2 were 98%, 46% and 19%, respectively.

For `COc1ccc(CNCCCCCNCc2ccc(Cl)c(Cl)c2)cc1Cl`, the values for the Inhibition in the assay on Plasmodium falciparum [1], in the assay with Plasmodium falciparum [2] and in the assay with HepG2 were 98%, 43% and 42%, respectively.

Turning to `COc1c(Br)cc(Br)cc1C(C)=O`, the Inhibition in the assay on Plasmodium falciparum [1] is reported as 95%; in the assay with Plasmodium falciparum [2], 0%; with HepG2, 3%.
